Assay outcomes (PubChem BioAssay)
This is a sample that favours compounds with a hit; in the whole collection about 2.9% have one here.
PLC-beta3 inh: inhibitors of human phospholipase C beta3. Purified PLC-beta3, fluorogenic substrate, fluorescence. inhibition, % at 12.2 µM. 370,000 tested, 0.18% active. AID 720704; in the data active = inhibition above about 11%;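 also: 0% = median of compound wells on plate and 100% = full blocker control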
proKLK7 act: proKLK7 (human) activation, primary screen; purified proKLK7, EDANS-DABCYL substrate fluorescence; 100% is mature enzyme control, 0% vehicle; activation, % at 7 µM; 370,000 tested, 0.9% active; AID 652039;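 active = activation above the mean of all tested compounds plus 3 SD, computed per campaign excluding outliers beyond control limits, cut at about 13% in these data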
PLCg1 inh: inhibitors of human phospholipase C gamma1. purified PLC-gamma1, fluorogenic substrate, fluorescence. P19174. inhibition, % at 12.2 µM. AID 720700. 370,000 tested, 0.84% active; in the data active = inhibition above about 9.5%
Target sequence (P19174 whole entry, looked up): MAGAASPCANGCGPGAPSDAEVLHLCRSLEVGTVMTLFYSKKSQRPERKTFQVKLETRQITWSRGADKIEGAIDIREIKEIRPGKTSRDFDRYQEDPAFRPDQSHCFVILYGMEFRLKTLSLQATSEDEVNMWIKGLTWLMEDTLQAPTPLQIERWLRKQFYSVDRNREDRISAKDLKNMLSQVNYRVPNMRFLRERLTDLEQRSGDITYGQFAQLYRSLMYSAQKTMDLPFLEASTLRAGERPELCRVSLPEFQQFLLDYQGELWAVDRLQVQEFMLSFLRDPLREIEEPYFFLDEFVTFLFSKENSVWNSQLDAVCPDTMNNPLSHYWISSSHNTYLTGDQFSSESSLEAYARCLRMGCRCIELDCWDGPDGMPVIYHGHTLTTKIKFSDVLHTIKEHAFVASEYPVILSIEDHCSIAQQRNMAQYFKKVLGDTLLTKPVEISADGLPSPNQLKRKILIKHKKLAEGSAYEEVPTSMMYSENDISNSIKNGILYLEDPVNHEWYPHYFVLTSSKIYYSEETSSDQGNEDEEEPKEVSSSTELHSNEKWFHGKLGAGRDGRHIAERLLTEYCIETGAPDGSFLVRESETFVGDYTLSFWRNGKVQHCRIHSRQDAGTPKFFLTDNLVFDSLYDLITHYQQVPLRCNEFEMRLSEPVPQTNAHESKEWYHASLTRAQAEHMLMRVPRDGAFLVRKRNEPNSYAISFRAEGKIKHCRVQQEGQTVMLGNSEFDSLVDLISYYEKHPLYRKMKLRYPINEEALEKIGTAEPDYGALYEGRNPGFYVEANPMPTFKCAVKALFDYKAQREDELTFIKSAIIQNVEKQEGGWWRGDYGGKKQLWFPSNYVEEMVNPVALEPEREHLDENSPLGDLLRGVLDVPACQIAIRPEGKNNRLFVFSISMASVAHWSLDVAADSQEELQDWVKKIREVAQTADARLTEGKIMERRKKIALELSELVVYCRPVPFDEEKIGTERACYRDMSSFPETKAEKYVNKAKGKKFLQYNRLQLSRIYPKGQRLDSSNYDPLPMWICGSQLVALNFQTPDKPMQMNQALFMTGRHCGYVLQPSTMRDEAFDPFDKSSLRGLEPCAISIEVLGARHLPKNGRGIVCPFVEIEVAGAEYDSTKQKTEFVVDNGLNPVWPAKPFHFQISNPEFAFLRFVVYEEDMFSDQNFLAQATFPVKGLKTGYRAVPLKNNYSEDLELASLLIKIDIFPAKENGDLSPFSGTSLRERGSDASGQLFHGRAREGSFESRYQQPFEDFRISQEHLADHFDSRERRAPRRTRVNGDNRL
ADAM17 inh: inhibitors of human ADAM17. AID 720648. P78536. inhibition, % at 6.95 µM. 370,000 tested, 0.83% active. recombinant ADAM17, EDANS/DABCYL FRET peptide cleavage;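 active = inhibition above the mean of compounds lying between control limits plus 3 SD, set per campaign, cut at about 8.5% in these data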;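 also: 0% = DMSO-only wells as the low control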
ADAM10 inh: inhibitors of human ADAM10. O14672. recombinant ADAM10, EDANS/DABCYL FRET peptide cleavage, 3 h. inhibition, % at 7 µM. 370,000 tested, 0.62% active. AID 720582;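 active = inhibition above a per-campaign cutoff equal to the mean of compounds falling between control-based bounds plus 3 SD, cut at about 20% in these data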;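 also: 0% = DMSO wells while the 100% control is not disclosed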
proKLK7 act conf: proKLK7 activation, confirmation | shares compounds with proKLK7 act | purified proKLK7, EDANS-DABCYL substrate fluorescence; scaled: vehicle 0, mature enzyme 100 | activation, % at 7 µM | 3,200 tested, 68% active;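 active = activation, as change over the incubation, above the mean of all tested compounds plus 3 SD, cut at about 13% in these data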
EDANS interfere: fluorescence interference counter-screen for KLK7 activators. EDANS-DABCYL substrate fluorescence interference, no enzyme, 4 h; solvent 0%, active enzyme control 100%. activation, % at 7 µM. shares compounds with proKLK7 act. AID 686952. 3,200 tested, 80% active;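 active = activation above the all-compound mean plus 3 SD, ignoring values outside control-based bounds, cut at about 4.8% in these data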;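 also: value is the 4 h activation minus the activation read at time zero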
K7 EDANS ctr: optically interferes with EDANS-DABCYL fluorescence, kallikrein-7 activator counter-screen; shares compounds with proKLK7 act; EDANS-DABCYL peptide fluorescence interference, no enzyme; EC50, µM; 250 tested, 20% active;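 active = compounds that raise the fluorescence signal in this interference counterscreen, with EC50 at or below 10 µM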;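 also: intact quenched peptide substrate alone read at 355 nm excitation and 520 nm emission; signal is fluorescence gain from T0 to T4 after four hours at room temperature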
* marks the source's active call; other numbers are inactive results; i = inactive; . = no result given.

SMILES	PLC-beta3 inh	proKLK7 act	PLCg1 inh	ADAM17 inh	ADAM10 inh	proKLK7 act conf	EDANS interfere	others
CN(C)C(=O)COc1ccc2cc(-c3ccccc3)c(=O)oc2c1	i	33*	i	i	i	66*	74*
CN(C)Cc1ccccc1-c1cccc2nccn12	-103	19*	-82	-86	-331	2	3
CC(C)OC(=O)c1c(N)n(CCCN2CCOCC2)c2nc3ccccc3nc12	i	28*	i	i	i	9	7.4*
NNC(=O)c1nc[nH]c1C(=O)Nc1ccccn1	-3	-1	-4	-1	-6	.	.
CCc1cc2c(=O)c(-c3cscn3)coc2c(CN(C)C)c1O	i	30*	i	-241	i	63*	71*
O=c1oc2ccccc2cc1-c1ccccc1	-78	0	-62	-94	-284	.	.
c1cnc2nc(CSc3ncn[nH]3)cn2c1	-368	48*	-331	-261	i	8	11*
O=C1CC(N(O)c2ccccc2)C(=O)N1c1cc(Cl)cc(Cl)c1 (stereo not given)	-25	48*	-19	0	-9	645*	617*
Cc1ccc2nc(-c3ccccc3)cc(C(=O)Nc3cccnc3)c2c1	-3	0	2	-1	-4	.	.
CCN(CC)CCC#CC(O)(c1ccccc1)C1CCCCC1 (stereo not given)	1	0	-1	0	-1	.	.
O=C(/C=C/c1ccc(Cl)cc1)NC(=S)Nc1ccc(CN2CCOCC2)cc1	2	0	1	1	7	.	.
COC(=O)C1C(O)=C(C=Nc2cccc3ccccc23)C(=O)CC1(C)C (stereo not given)	-140	34*	-102	-83	-221	25*	23*
Nc1ccccc1/C=C/c1ccccc1N	i	85*	i	i	i	61*	66*
COc1ccc(O)c(C(=O)CC(=O)c2cccnc2)c1	i	55*	i	-336	i	229*	235*
CS(=O)(=O)N(Cc1ccc(C(=O)NC2CCCCC2O)cc1)c1ccccc1 (stereo not given)	-1	0	2	-2	-2	.	.
COc1ccc(CC(N)c2csc(NC(=O)NCCc3ccc(OC)c(OC)c3)n2)cc1 (stereo not given)	3	0	1	1	-2	.	.
COC(=O)COc1cc(OCC(=O)OC)c2c(C)c(Cl)c(=O)oc2c1	-369	192*	-376	-339	i	304*	277*
CCOc1cc(C2Nc3ccccc3C(=O)N2c2ccccc2OC)ccc1O (stereo not given)	-122	9	-103	-72	-290	.	.
CCOc1cc2c(C#N)c(N3CCOCC3)nc(N)c2c(N)n1	i	16*	i	-112	-420	69*	66*
Nc1cc(C(=O)O)c(Oc2ccc(Cl)cc2Cl)cc1C(=O)O	i	26*	i	i	i	57*	51*
COc1ccc2c(c1OC)C(=O)OC2CC(=O)c1ccc(O)cc1 (stereo not given)	-186	20*	-149	0	-1	7	6.3*
O=C(Nc1nnc(SCC(=O)N2CCCC2)s1)C1CC(=O)N(c2ccc(F)cc2)C1 (stereo not given)	-9	0	-3	-1	-4	.	.
O=C(COC(=O)c1ccc(S(=O)(=O)N2CCCC2)cc1)Nc1cccnc1Cl	1	0	0	-2	-1	.	.
CCOc1ccccc1Oc1cn[nH]c1-c1ccc(O)cc1O	-13	0	3	-1	1	.	.
COc1ccccc1OCC(=O)N/N=C/C=C/c1ccc([N+](=O)[O-])o1	-32	0	-19	4	1	.	.
SMILES	PLC-beta3 inh	proKLK7 act	PLCg1 inh	ADAM17 inh	ADAM10 inh	proKLK7 act conf	EDANS interfere	others
COc1ccc(OC)c(CNc2ccc([N+](=O)[O-])cc2C)c1	-5	0	-1	5	11	.	.
O=C(O)Cc1ccc(-c2ccccc2-c2ccccc2)cc1	2	0	2	5	8	.	.
COc1ccc(-c2nnn(CC(=O)N(CC(=O)NC3CCCC3)Cc3cccs3)n2)cc1OC	3	0	0	-3	3	.	.
CC1CCCN(CCCNC(=O)c2coc3nc4ccccc4nc23)C1 (stereo not given)	-354	30*	-302	-460	i	50*	76*
COCCNC(=O)CCCn1c(=O)c2cc(OC)c(OC)cc2n(CC(=O)NCCC2=CCCCC2)c1=O	-1	-1	7	-4	-19	.	.
COc1cc(C2c3sc(=O)[nH]c3SC3C4CCC(C4)C23)ccc1O (stereo not given)	-3	1	-1	-5	5	.	.
CN1CCSc2ccc(C(=O)NCc3cccc(F)c3)cc21	i	49*	i	i	i	51*	1	K7 EDANS ctr=>70
Cc1ccc(NC(=S)N2CCC(N(C)CC3CCCO3)CC2)cc1C (stereo not given)	-4	0	3	-3	-4	.	.
O=C(O)CCOc1ccc2c(c1)OCCO2	-2	0	-1	-4	-8	.	.
CCOC(=O)c1c(-c2ccccc2)oc2ccc(OCC(=O)NNC(=O)CCCC(=O)O)cc12	i	13*	i	-434	i	-24	-37
Cc1c(CCC(=O)NC2CC2)c(=O)oc2cc(O)ccc12	i	86*	i	i	i	62*	73*
Cc1nc(C)c(C(=O)C2=C(O)C(=O)N(CCN3CCOCC3)C2c2cccnc2)s1 (stereo not given)	3	1	1	-2	-1	.	.
CCCc1cc(NCCCn2ccnc2)n2nc(C)c(-c3ccccc3)c2n1	-179	-4	-107	-12	-26	.	.
Cc1cccn2c(=O)c3cc(C(=O)NCCN4CCOCC4)c(=N)n(CCc4ccccc4)c3nc12	-360	35*	-308	i	i	-7	-6
COc1ccc(N2C(=O)CSC23C(=O)N2CCCc4cccc3c42)cc1 (stereo not given)	-1	-1	3	-3	0	.	.
CCCNC(=O)C1(C)CCN(C(=O)/C=C/c2ccccc2)C1 (stereo not given)	4	-1	2	-1	-5	.	.
O=C(O)CCC(=O)NNC(=O)CCC1CCCCC1	3	0	-1	2	-4	.	.
CCCCn1c(SCC(=O)NCc2ccccc2)nc2ccc(N3CCOCC3)cc2c1=O	-477	0	-332	-40	-180	.	.
C[C@@H]1CN([C@@H](C)CO)C(=O)CCCn2nncc2CO[C@H]1CN(C)Cc1cccc2c1OCCCO2	0	0	1	-1	-6	.	.
Cc1ccc(CN2CCSc3ccc(C(=O)NCCCN4CCN(C)CC4)cc32)cc1	i	39*	i	i	i	-67	-78
